Among all 5,500 compounds or so, about 2,000 (36%) were called active. Another 18% or so got no clear call; they are omitted. No stated cut-off is given here; in the data, active means normalized growth mostly below about 0.91 (no sharp cut-off); inconclusive means no clear call, values can overlap the other calls; inactive means mostly above about 0.92. Some of the results follow.
Experiment: chemical genetic growth profiling, strain panel (AID 1159580);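 further: tested at 20 µM; growth read once vehicle control cultures reached saturation at 30 °C; 1 = growth at the plate median or of vehicle wells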
Conditions: growth OD

Measured: normalized growth

c1ccc2c3c([nH]c2c1)CNCC3
inactive: S. cerevisiae deletion strains, locus YBR021W, strain FUR4, stronger effect = lower value 1.01 | S. cerevisiae deletion strains, locus YBR229C, strain ROT2, stronger effect = lower value 0.999 | S. cerevisiae deletion strains, locus YCL029C, strain bik1, stronger effect = lower value 1.02 | S. cerevisiae deletion strains, locus YDL035C, strain GPR1, stronger effect = lower value 0.991 | S. cerevisiae deletion strains, locus YDL074C, strain BRE1, stronger effect = lower value 1.01 | S. cerevisiae deletion strains, locus YDL101C, strain DUN1, stronger effect = lower value 1.01 | S. cerevisiae deletion strains, locus YDL185W, strain tfp1, stronger effect = lower value 1.01 | S. cerevisiae deletion strains, locus YDL192W, strain arf1, stronger effect = lower value 0.997 | S. cerevisiae deletion strains, locus YDR101C, strain arx1, stronger effect = lower value 1.02 | S. cerevisiae deletion strains, locus YDR150W, strain NUM1, stronger effect = lower value 1 | S. cerevisiae deletion strains, locus YDR162C, strain NBP2, stronger effect = lower value 0.965 | S. cerevisiae deletion strains, locus YDR318W, strain mcm21, stronger effect = lower value 0.979 | S. cerevisiae deletion strains, locus YDR388W, stronger effect = lower value 0.997 | S. cerevisiae deletion strains, locus YDR502C, strain sam2, stronger effect = lower value 1.01 | S. cerevisiae deletion strains, locus YEL061C, strain CIN8, stronger effect = lower value 0.997 | S. cerevisiae deletion strains, locus YER110C, stronger effect = lower value 1 | S. cerevisiae deletion strains, locus YER155C, strain BEM2, stronger effect = lower value 1.01 | S. cerevisiae deletion strains, locus YER167W, strain BCK2, stronger effect = lower value 0.999 | S. cerevisiae deletion strains, locus YGL078C, strain dbp3, stronger effect = lower value 0.997 | S. cerevisiae deletion strains, locus YGL086W, strain mad1, stronger effect = lower value 1.02 | S. cerevisiae deletion strains, locus YGL248W, strain PDE1, stronger effect = lower value 0.994 | S. cerevisiae deletion strains, locus YGR078C, strain PAC10, stronger effect = lower value 1 | S. cerevisiae deletion strains, locus YGR135W, strain pre9, stronger effect = lower value 0.97 | S. cerevisiae deletion strains, locus YGR252W, strain gcn5, stronger effect = lower value 0.906 | S. cerevisiae deletion strains, locus YHR030C, strain SLT2, stronger effect = lower value 1 | S. cerevisiae deletion strains, locus YHR079C, strain IRE1 (second series), stronger effect = lower value 1.01 | S. cerevisiae deletion strains, locus YHR094C, strain hxt1, stronger effect = lower value 1 | S. cerevisiae deletion strains, locus YHR129C, strain ARP1, stronger effect = lower value 1.01 | S. cerevisiae deletion strains, locus YHR200W, strain rpn10, stronger effect = lower value 1 | S. cerevisiae deletion strains, locus YIL066C, strain RNR3, stronger effect = lower value 1 | S. cerevisiae deletion strains, locus YIL073C, strain SPO22, stronger effect = lower value 1.05 | S. cerevisiae deletion strains, locus YIL125W, strain kgd1, stronger effect = lower value 1.02 | S. cerevisiae deletion strains, locus YIR030C, strain dcg1, stronger effect = lower value 1.01 | S. cerevisiae deletion strains, locus YJL095W, strain BCK1, stronger effect = lower value 0.987 | S. cerevisiae deletion strains, locus YJL134W, strain LCB3, stronger effect = lower value 0.999 | S. cerevisiae deletion strains, locus YJL168C, strain set2, stronger effect = lower value 1 | S. cerevisiae deletion strains, locus YJL187C, strain SWE1 (second series), stronger effect = lower value 0.997 | S. cerevisiae deletion strains, locus YJR043C, strain POL32, stronger effect = lower value 1.01 | S. cerevisiae deletion strains, locus YKL009W, strain mrt4, stronger effect = lower value 1.01 | S. cerevisiae deletion strains, locus YKL068W, stronger effect = lower value 1 | S. cerevisiae deletion strains, locus YKL085W, strain MDH1 (second series), stronger effect = lower value 1 | S. cerevisiae deletion strains, locus YKL085W, strain MDH1, stronger effect = lower value 1 | S. cerevisiae deletion strains, locus YKL190W, strain CNB1, stronger effect = lower value 1 | S. cerevisiae deletion strains, locus YKR001C, strain vps1, stronger effect = lower value 1.02 | S. cerevisiae deletion strains, locus YLR039C, strain RIC1, stronger effect = lower value 1.01 | S. cerevisiae deletion strains, locus YLR058C, strain SHM2, stronger effect = lower value 0.985 | S. cerevisiae deletion strains, locus YLR102C, strain apc9, stronger effect = lower value 1 | S. cerevisiae deletion strains, locus YLR262C, strain YPT6, stronger effect = lower value 0.993 | S. cerevisiae deletion strains, locus YLR268W, strain sec22, stronger effect = lower value 1.03 | S. cerevisiae deletion strains, locus YLR330W, strain CHS5, stronger effect = lower value 1.01 | S. cerevisiae deletion strains, locus YLR342W, strain FKS1 (second series), stronger effect = lower value 0.976 | S. cerevisiae deletion strains, locus YLR371W, strain rom2, stronger effect = lower value 1.02 | S. cerevisiae deletion strains, locus YLR418C, strain cdc73, stronger effect = lower value 0.96 | S. cerevisiae deletion strains, locus YML016C, strain PPZ1, stronger effect = lower value 0.997 | S. cerevisiae deletion strains, locus YML032C, strain rad52, stronger effect = lower value 0.966 | S. cerevisiae deletion strains, locus YML124C, strain tub3, stronger effect = lower value 0.996 | S. cerevisiae deletion strains, locus YMR078C, strain ctf18, stronger effect = lower value 1.02 | S. cerevisiae deletion strains, locus YMR223W, strain ubp8, stronger effect = lower value 0.972 | S. cerevisiae deletion strains, locus YMR263W, strain SAP30, stronger effect = lower value 1 | S. cerevisiae deletion strains, locus YMR307W, strain GAS1, stronger effect = lower value 1.02 | S. cerevisiae deletion strains, locus YNL067W, strain RPL9B, stronger effect = lower value 1 | S. cerevisiae deletion strains, locus YNL128W, strain TEP1, stronger effect = lower value 1.01 | S. cerevisiae deletion strains, locus YNL153C, strain GIM3, stronger effect = lower value 0.997 | S. cerevisiae deletion strains, locus YNL233W, strain BNI4, stronger effect = lower value 1 | S. cerevisiae deletion strains, locus YNL250W, strain rad50, stronger effect = lower value 1.01 | S. cerevisiae deletion strains, locus YNL271C, strain bni1, stronger effect = lower value 1.01 | S. cerevisiae deletion strains, locus YNL298W, strain CLA4, stronger effect = lower value 0.99 | S. cerevisiae deletion strains, locus YNL307C, strain MCK1, stronger effect = lower value 1.01 | S. cerevisiae deletion strains, locus YNR052C, strain pop2, stronger effect = lower value 0.971 | S. cerevisiae deletion strains, locus YOL006C, strain TOP1, stronger effect = lower value 1.06 | S. cerevisiae deletion strains, locus YOL012C, strain htz1 0.744 | S. cerevisiae deletion strains, locus YOL147C, strain pex11, stronger effect = lower value 1 | S. cerevisiae deletion strains, locus YOR061W, strain CKA2, stronger effect = lower value 0.998 | S. cerevisiae deletion strains, locus YOR069W, strain VPS5, stronger effect = lower value 1 | S. cerevisiae deletion strains, locus YOR136W, strain idh2, stronger effect = lower value 1.02 | S. cerevisiae deletion strains, locus YOR144C, strain elg1, stronger effect = lower value 1.01 | S. cerevisiae deletion strains, locus YOR184W, strain ser1, stronger effect = lower value 1 | S. cerevisiae deletion strains, locus YOR316C, strain cot1, stronger effect = lower value 1.01 | S. cerevisiae deletion strains, locus YPL055C, strain LGE1, stronger effect = lower value 0.983 | S. cerevisiae deletion strains, locus YPL241C, strain CIN2, stronger effect = lower value 0.988 | S. cerevisiae deletion strains, locus YPR119W, strain clb2, stronger effect = lower value 1.01 | S. cerevisiae deletion strains, locus YPR141C, strain kar3, stronger effect = lower value 1.01 | S. cerevisiae deletion strains, locus YPR163C, strain tif3, stronger effect = lower value 1.01 | S. cerevisiae deletion strains, locus YPR167C, strain met16, stronger effect = lower value 0.992 | S. cerevisiae deletion strains, strain wtn01, stronger effect = lower value 1.03 | S. cerevisiae strains, strain wild type, stronger effect = lower value 0.989

Reference: PubChem BioAssay AID1159580 (chemical genetic matrix, 2015)
